Screening results from PubChem.
Shown are actives, neighbours in structure and some others; about 11% of the full set was active somewhere.
HttQ103 aggreg – inhibitors of mutant huntingtin aggregate formation in PC12 cells | 1.1% of 220,000 active | PC12 HttQ103-GFP aggregates, Acumen cytometry, 40 h | Potency, µM (highest dose often 46.1 µM), for inactives: at the top dose activity change, negative = inhibition, actives largely listed as inhibitors | AID 1688; also: potency is read from the fitted curve at half-maximal effect; % is scaled to controls: 0 for no effect and ±100 for the full control effect; nearly all actives have a fitted effect of over 60% in size
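PC12 cells with ecdysone-inducible HTT exon1 Q103-GFP, induced by 100 nM tebufenozide, given compounds in a concentration series. GFP aggregates (1–25 um, 6 SD above background) counted in lysates by laser-scanning cytometry, 488 nm excitation.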
ALDH1A1 inh – inhibitors of human aldehyde dehydrogenase 1A1; Purified ALDH1A1, NADH fluorescence, propionaldehyde substrate; 7.3% of 220,000 active; P00352; Potency, µM (series often up to 75.3 µM), inactives show top-dose activity, negative = inhibition, hits mostly inhibitors; active = well fitted inhibition curve with a large enough effect, not every such curve was filed as active; inconclusive = small, poorly fitted or top-dose-only effect, or another doubt; inactive = no such curve, though single readings can be large or run the other way;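 also: potency is read from the fitted curve at half-maximal effect; plate controls were no enzyme wells and a reference inhibitor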
GoLoco inh red – inhibitors of human Gai1-RGS12 GoLoco interaction (red fluorophore). P63096. Gai1:RGS12 GoLoco peptide FP, rhodamine, 10 min. Potency, µM (series often up to 61.6 µM), for the others: at the highest dose activity, negative = inhibition, most hits filed as inhibitors. 0.44% of 230,000 active. AID 880; active = well fitted inhibition curve with a large enough effect, not every such curve was filed as active; inactive = no such curve, though single readings can be large or run the other way; also: potency is read from the fitted curve at half-maximal effect; % is scaled to controls: 0 for no effect and ±100 for the full control effect; nearly all actives have a fitted effect of over 30% in size
Target sequence (P63096 whole entry, looked up): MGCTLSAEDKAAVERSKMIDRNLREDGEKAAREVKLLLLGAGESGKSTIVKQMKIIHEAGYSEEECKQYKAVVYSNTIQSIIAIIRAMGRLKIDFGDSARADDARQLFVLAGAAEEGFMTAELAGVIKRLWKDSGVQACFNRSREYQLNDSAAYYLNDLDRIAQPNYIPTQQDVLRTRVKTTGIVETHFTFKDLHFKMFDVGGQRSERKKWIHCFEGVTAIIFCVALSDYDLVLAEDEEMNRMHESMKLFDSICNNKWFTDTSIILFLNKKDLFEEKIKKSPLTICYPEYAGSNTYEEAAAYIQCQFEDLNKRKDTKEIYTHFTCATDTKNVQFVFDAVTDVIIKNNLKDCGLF
PNC inhibitor – inhibitors of perinucleolar compartment assembly; AID 2417; PC3M PTB-GFP, PNC prevalence imaging, 16 h; hits give low values; 3.1% of 140,000 active; activity change (PNC), negative = inhibition, % at 10 µM;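 active = readout at or below -70, meaning at least 70% loss of cells showing the perinucleolar compartment, a nuclear body marking cancer cells; inconclusive = readout between -30 and a set limit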;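 also: plate controls were DMSO wells for no effect and camptothecin positive control wells for full effect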
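PC3M cells stably expressing PTB-GFP, 750–1000 cells/well, treated 16 h at 37 °C with compound (23 nl of library stock), in duplicate. After paraformaldehyde fixation and Hoechst stain, imaged at 20x; PNC prevalence scored by image analysis.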
HTT cytoprotect – cytoprotection in Huntington HTT-Q103 PC12 cell model; PC12 HTT-Q103 induced, cytoprotection, ATP luminescence, 40 h; Potency, µM (highest dose often 56.4 µM), for inactives: cytoprotection (ATP increase), hits mostly activators; 0.14% of 230,000 active; AID 1471; also: potency is read from the fitted curve at half-maximal effect; % of control where 0% means no effect; nearly all actives have a fitted effect of over 45% in size
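Huntington model: PC12 line, ecdysone-inducible HTTQ103 exon1–GFP, tebufenozide 100 nM. Test articles in a dose series. Endpoint luminescence from cellular ATP.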
HPGD inh – HPGD (human) dehydrogenase inhibition | P15428 | purified HPGD, NADH fluorescence kinetic, PGE2 substrate | 4.3% of 150,000 active | Potency, µM, for the others: at the highest dose activity change, negative = inhibition, actives largely listed as inhibitors | AID 894; active = well fitted inhibition curve with a large enough effect, not every such curve was filed as active; inconclusive = small, poorly fitted or top-dose-only effect, or another doubt; inactive = no such curve, though single readings can be large or run the other way; also: potency is read from the fitted curve at half-maximal effect; % is scaled to controls: 0 for no effect and ±100 for the full control effect
Target sequence (P15428 whole entry, looked up): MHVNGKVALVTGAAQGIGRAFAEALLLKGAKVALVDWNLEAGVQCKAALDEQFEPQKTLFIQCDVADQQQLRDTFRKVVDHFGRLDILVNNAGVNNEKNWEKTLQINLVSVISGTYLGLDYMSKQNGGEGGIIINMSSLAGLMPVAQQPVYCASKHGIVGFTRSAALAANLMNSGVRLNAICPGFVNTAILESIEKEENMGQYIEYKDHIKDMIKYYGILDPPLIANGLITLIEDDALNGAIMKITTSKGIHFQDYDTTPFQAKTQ
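20 nM HPGD preincubated 15 min at room temperature with compound in 50 mM Tris-HCl pH 8, 0.01% Tween 20. Started with 1 mM NAD+ and 30 uM prostaglandin E2; NADH fluorescence (360/450 nm) read 5 times over 30-s intervals, last minus first.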
* marks the source's active call; other numbers are inactive results; ? = inconclusive; / = no result shown; [ ] = another dose, or the depositor's remark. Unless noted, calls follow the shape of the dose curve; as a rule, active = well fitted curve in the direction sought with a large enough effect; inconclusive = small, poorly fitted or top-dose-only effect, or another doubt; inactive = no such curve, though single readings can be large; an effect the other way counts as inactive or inconclusive.

SMILES	HttQ103 aggreg	ALDH1A1 inh	GoLoco inh red	PNC inhibitor	HTT cytoprotect	HPGD inh
O=C(c1ccc(-c2ccccc2)cc1)N1CCCC1	3.5%	-14.7%	4.1%	11.2	-18.5%	1.58µM*
O=C(Cc1coc2ccc3ccccc3c12)Nc1nccs1	-27.5%	-0.6%	-4.5%	-107.4*	0.3%	?
Cn1c(CSc2nc3ccc(Br)cc3[nH]2)nc2ccccc21	-21.4%	3.9%	-6.5%	54.6	-20.0%	-6.6%
Cc1noc(C)c1S(=O)(=O)N1CCc2nc(COc3ccccc3)c3c(c2C1)CO[C@@H](C)C3	/	-13.1%[13.5 µM]	2.9%[14.2 µM]	/	7.7%[10 µM]	-7.2%
CSCc1ccc(C(=O)Nc2cccc(C)c2C)cc1	-9.3%	0.7%	11.2%	?	2.7%[10 µM]	-13.6%
O=C(Nc1nc(NC(=O)c2ccco2)n(-c2ccccc2)n1)c1ccccc1	?	?	5.8%	-19.4	3.98µM*	-26.8%
CC(=O)c1cc(Cc2csc(C(C)=O)c2)cs1	-7.3%	-3.1%	-2.4%	-100.0*	2.5%	-5.0%
O=C(NCCc1c[nH]c2ccccc12)C(=O)NCC1OCCCN1S(=O)(=O)c1cccs1 (centres undefined)	-23.9%	25.1µM*	13.4%	/	-42.7%	/
CN1CCN(/N=C/c2ccc(-c3ccccc3)cc2)CC1	-7.5%	-3.8%	-1.4%	/	-31.2%	/
Cc1ccc(NC(=O)CCn2c(=S)oc3ccccc32)cc1	-6.0%	-2.4%	-0.5%	/	-28.3%	/
COc1cccc(N2CCN(C3CC(=O)N(c4ccc(F)c(Cl)c4)C3=O)CC2)c1 (centres undefined)	4.1%	3.55µM*	39.9%	-9.2	-21.6%[0.074 µM]	-27.5%
CCOC(=O)c1c(/N=C/C2C(=O)CC(C)(C)CC2=O)sc2c1CCCC2	19.2%	8.91µM*	5.6%	/	-14.3%	/
CC1(C)CC(=O)C2=C(C1)OC(N)=C(C#N)C21CCN(C(=O)OCc2ccccc2)CC1	16.4%	10µM*	18.1%	18.5	-18.0%	-27.3%
O=[N+]([O-])c1ccc(/C=N/n2c(-c3cccnc3)n[nH]c2=S)cc1	1.2%	2.82µM*	/	-12.9	-6.2%[10 µM]	/
CCCCCc1ccc(OCCOCCn2c[n+](C)c3ccccc32)c(CCCCC)c1	11.2µM*	?	9.8%	/	-85.3%	/
CCOc1ccc(C(C)=O)cc1N1C(=O)C2C3C=CC(O3)C2C1=O (centres undefined)	?	22.4µM*	-18.5%	6.4	-87.2%	28.2µM*
COC(=O)N=Nc1c(O)n(Cc2ccccc2)c2ccccc12	-2.0%[9.22 µM]	/	5.7%	/	-20.5%[10 µM]	/
COc1ccccc1-c1cc(C(=O)NCc2cccs2)no1	-7.1%	?	-6.8%	?	-12.5%	14.1µM*
CO[C@@H]1/C=C\CC(=O)N[C@@H](C)C(=O)OC[C@H](NS(=O)(=O)c2ccc(C)cc2)[C@H](C)/C=C\CC(=O)OC[C@H]1C	/	3.5%[13.5 µM]	/	/	?	/
O=c1ccnc(SCc2ccc(Cl)cc2)[nH]1	/	-1.0%[13.5 µM]	4.7%[14.2 µM]	/	-10.9%[10 µM]	-1.1%
COC(=O)[C@@H](NC(=O)NCc1ccco1)C(C)C	-8.2%	10µM*	5.7%	-0.3	-4.1%	-9.3%
Cc1ccc(-c2c[nH]c(=S)n2-c2ccccc2F)cc1	13.0%	2µM*	5.3%	/	-1.8%	/
COc1ccc(N(Cc2ccccc2)C(=O)CSc2nnc(Cn3nnc4ccccc43)o2)cc1	?	?	7.1%	56.0	-12.4%	-12.6%
O=C(CCN1C(=O)C2CCCCC2C1=O)Nc1nc(-c2ccc(F)c(F)c2)cs1 (centres undefined)	-9.6%	?	-6.3%	/	-4.0%	/
O=C(O)CCSc1nnc(COc2cccc3ccccc23)n1-c1cccc(Cl)c1	16.0%	2.6%	7.4%	/	/	/
SMILES	HttQ103 aggreg	ALDH1A1 inh	GoLoco inh red	PNC inhibitor	HTT cytoprotect	HPGD inh
C/C(CC(=O)NC(C)(C)C)=N\NC(=O)COc1ccc(C)cc1Br	-4.2%	14.1µM*	1.7%	/	-21.9%	/
CNCc1ccccc1Sc1ccc(O)c(O)c1	?	0.562µM*	-8.4%	4.9	/	17.8µM*
CC(C)C[C@@H](CC(=O)N[C@@H](CCCN)CC(=O)N[C@@H]1CCNC[C@H]1C(=O)N[C@H](CC(=O)N[C@@H](CCC(=O)O)CC(=O)O)Cc1ccccc1)NC(=O)[C@@H]1CCCC[C@H]1N	/	-12.1%	-7.0%	/	-4.2%	-2.6%
CC1(C)CC(=O)C(Sc2nnc(-c3ccc(O)cc3)n2CC2CCCO2)C(=O)C1 (centres undefined)	14.1%	18.9µM*	-8.5%	?	15.4%	-12.1%
CC(C)c1ccc(NC(=O)c2cccc(Br)c2)cc1	-12.3%	-3.2%	1.9%	/	-73.1%	/
CCOC(=O)c1c(NC(=O)C2CCCO2)sc(C(N)=O)c1C (centres undefined)	-3.7%	?	4.2%	13.8	-33.9%[10 µM]	-10.2%
CCOC(=O)c1c(-c2ccc(F)cc2)csc1NC(=O)C1CCCO1 (centres undefined)	-5.0%[9.22 µM]	11.2µM*	0.8%	/	-27.2%[10 µM]	/
Cc1ccccc1C1CC(=O)Oc2ccc(O)cc21 (centres undefined)	/	20µM*	-5.1%[88.7 µM]	/	13.6%[96.6 µM]	28.2µM*
CCOC(=O)c1sc(NC(=O)C2CCCO2)c(C(=O)OC)c1C (centres undefined)	/	/	/	/	2.0%[0.074 µM]	/
CCN(CC)C(=S)SCC(=O)c1ccc(F)cc1	-8.8%	?	-4.7%	92.8	-17.2%	-8.2%
O=C(/C=C/c1ccccc1)c1cc(Br)ccc(=O)c1O	?	7.08µM*	95.2%	-21.4	-92.1%	20µM*
CC(C)NC(=O)CCn1c(=S)oc2ccccc21	-17.7%	0.8%	0.2%	/	-4.9%	/
CS(=O)(=O)Nc1ccc(Br)cc1C(=O)c1ccccc1	-4.9%	21.5%	8.6%	-83.7*	-15.5%	-15.6%
CCSc1nc2[nH]ncc2c(=O)[nH]1	1.2%	10.8%	2.8%	-87.2*	25.1%[10 µM]	-8.5%
CCOC(=O)c1ccc(N=C2NC(=O)CS2)cc1	-4.1%	?	23.4%	?	3.1%	12.6µM*
